Compound activity (PubChem BioAssay)
An excerpt weighted towards active compounds, which were near 3.2% of everything screened.
TMEM16A inh: mouse TMEM16A channel inhibition, primary screen; Q8BHY3; HEK293 TMEM16A/YFP iodide influx fluorescence, ionomycin; normalized B-score (activity score, 25-100; higher = stronger inhibition) at 10 µM; 310,000 compounds, 1.2% hits; AID 588511;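 active means ratio plate-corrected score three or more library SD toward inhibition, starting fluorescence score within five deviations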;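 further: score derived from kinetic fluorescence span divided by baseline fluorescence per well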
CHT allo act: human CHT allosteric activation | Q9GZV3 | CHT-expressing cells, membrane potential dye, choline EC20; hits give high values; LV-AA mutant CHT in HEK293 cells | B-score at 10 µM | 310,000 compounds, 0.49% hits | AID 488977;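 active means initial fluorescence not abnormally high and integrated response B-score, plate-corrected, over 3 SD above library mean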
HDAC3 inh: blocks human histone deacetylase 3; inhibition, % at 8.3 µM; 320,000 compounds, 0.15% hits; recombinant HDAC3, fluorogenic peptide/trypsin coupled, fluorescence; O15379; in the data active means inhibition above about 26%, passing the limit was not always enough
TMEM16A act: activators or potentiators of mouse TMEM16A chloride channel. HEK293 TMEM16A/YFP-H148Q/I152L, iodide quench fluorescence; hits give low values. Q8BHY3. 340,000 compounds, 0.3% hits. B-score at 10 µM;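 active means fluorescence-ratio B-score plate-corrected deviation score at least 3 library SD below zero, with starting fluorescence score within 5 deviations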;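 further: channel opened by trigger with iodide after compound preincubation; score built on the fluorescence ratio of max minus min over baseline; more negative score means more quench and so TMEM16A activation or potentiation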
CHT inh: inhibits the human high affinity choline transporter; Q9GZV3; CHT-expressing cells, membrane potential dye, choline response; hits give low values; B-score at 10 µM; 310,000 compounds, 0.86% hits;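 active means B-score over 3 SD under the library average, and starting fluorescence ratio not unusually high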;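 further: choline stimulus applied at its EC90 after an EC20 pre-addition; B-score computed on integrated fluorescence ratio after choline addition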
PHOSPHO1 block: blocks human PHOSPHO1 phosphatase activity | Q8TCT1 | recombinant PHOSPHO1, absorbance phosphatase assay | inhibition, % at 13.3 µM | 290,000 compounds, 1.1% hits | AID 1565; in the data active means inhibition above about 60%
Target sequence (Q8TCT1 whole entry, looked up): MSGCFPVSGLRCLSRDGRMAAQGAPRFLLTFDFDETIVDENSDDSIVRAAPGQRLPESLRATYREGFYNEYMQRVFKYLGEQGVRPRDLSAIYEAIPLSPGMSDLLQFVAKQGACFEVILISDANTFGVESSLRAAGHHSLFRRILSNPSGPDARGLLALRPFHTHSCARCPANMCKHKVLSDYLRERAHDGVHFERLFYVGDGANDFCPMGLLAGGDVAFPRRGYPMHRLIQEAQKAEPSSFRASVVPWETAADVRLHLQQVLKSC
CHT inh conf: human CHT inhibition, confirmatory screen; shares compounds with CHT inh; CHT-expressing cells, choline membrane potential dye; LV-to-AA substituted CHT, HEK293 cells; CHT activity remaining % of control (hits give low values), % at 10 µM; 2,400 compounds, 70% hits;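 active means choline transporter activity left, mean of duplicates at 10 µM, below buffer-only control mean minus 3 SD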;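 further: depolarization triggered by choline at its EC90 following an EC20 pre-addition; 0% = hemicholinium-3 full block and 100% = buffer-only control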
HEK293 CHT ctr: CHT inhibitor counter-screen hit in parental HEK293 cells; membrane potential ratio readout (active if shifted either direction beyond buffer ±3SD; no single direction) at 10 µM; 2,400 compounds, 4% hits; shares compounds with CHT inh; membrane potential dye, choline response; active = decrease or increase beyond buffer ±3SD;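 further: parental cells lack the transporter so any hit is non-specific; ratio is peak minus trough fluorescence over baseline after EC90 choline challenge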
Numbers without * were called inactive.

CC(C)c1ccc(S(=O)(=O)N2CCC(C(=O)NCC3(N(C)C)CCCCC3)CC2)cc1 was read as TMEM16A inh inactive, CHT allo act inactive, HDAC3 inh -3.2, TMEM16A act inactive, CHT inh -6.05*, PHOSPHO1 block 23.3, CHT inh conf 21.9%* and HEK293 CHT ctr inactive.
CCOC(=O)C(C)Sc1nnc(NC(=O)c2cccc([N+](=O)[O-])c2C)s1 (centres undefined) was read as TMEM16A inh inactive, CHT allo act inactive, HDAC3 inh 3.1, TMEM16A act inactive, CHT inh -5.16*, PHOSPHO1 block -6.0, CHT inh conf 51.6%* and HEK293 CHT ctr inactive.
COc1cccc(CNC(=O)CCn2ccc3cc(S(=O)(=O)N4CCCC4)ccc32)c1 was read as TMEM16A inh inactive, CHT allo act inactive, HDAC3 inh 8.8, TMEM16A act inactive, CHT inh inactive and PHOSPHO1 block 34.4.
`O=C(Nc1ccc2c(c1)OCO2)NC1(C(F)(F)F)Oc2ccccc2O1` gave TMEM16A inh inactive, CHT allo act inactive, HDAC3 inh -8.1, TMEM16A act inactive, CHT inh inactive and PHOSPHO1 block 33.4.
Cc1ccccc1OCC(=O)NCCS(=O)(=O)N1CCN(c2ccc(F)cc2)CC1 was read as TMEM16A inh inactive, CHT allo act inactive, HDAC3 inh -10.4, TMEM16A act inactive and CHT inh inactive.
CC(=O)Cn1c(=O)c2c(nc3n2CCCN3Cc2ccccc2)n(C)c1=O was read as TMEM16A inh inactive, CHT allo act inactive, HDAC3 inh 2.4, TMEM16A act inactive, CHT inh inactive and PHOSPHO1 block 6.2.
For O=S(=O)(c1ccccc1)c1nc(NC2CC2)sc1Cl the results were TMEM16A inh inactive, CHT allo act inactive, HDAC3 inh -4.9, TMEM16A act inactive, CHT inh inactive and PHOSPHO1 block 12.3.
`COc1ccc(S(=O)(=O)Nc2ccccc2SC)cc1C` gave TMEM16A inh inactive, CHT allo act inactive, HDAC3 inh 5.6, TMEM16A act inactive, CHT inh inactive and PHOSPHO1 block 3.6.
For Cc1ccccc1-n1c(SCC(=O)c2c(N)n(C)c(=O)n(C)c2=O)nnc1-c1cccnc1 the results were TMEM16A inh inactive, CHT allo act inactive, HDAC3 inh 3.8, TMEM16A act inactive, CHT inh inactive and PHOSPHO1 block -1.5.
For CC(C)(C)NC(=O)NC(=O)CN1CCN(c2cccc(Cl)c2)CC1 the results were TMEM16A inh inactive, CHT allo act inactive, HDAC3 inh -1.4, TMEM16A act inactive, CHT inh -6.92*, PHOSPHO1 block 5.0, CHT inh conf 47.3%* and HEK293 CHT ctr inactive.
`O=C1/C(=C/c2ccc(O)cc2)SC(=S)N1CC1CCCO1` (centres undefined) gave TMEM16A inh inactive, CHT allo act inactive, TMEM16A act -5.07*, CHT inh inactive and PHOSPHO1 block 55.5.
Screening CN(Cc1ccccc1)S(=O)(=O)c1ccc2[nH]cc(C(=O)NCC3CCCO3)c(=O)c2c1 (centres undefined) returned TMEM16A inh inactive, CHT allo act inactive, HDAC3 inh 4.0, TMEM16A act inactive, CHT inh -10.3*, PHOSPHO1 block -14.7, CHT inh conf 43.3%* and HEK293 CHT ctr inactive.
For Cc1ccc(CN2CC34C=CC(O3)C(C(=O)NCc3ccc5c(c3)OCO5)C4C2=O)cc1 (centres undefined) the results were TMEM16A inh inactive, CHT allo act inactive, HDAC3 inh -0.7, TMEM16A act inactive, CHT inh inactive and PHOSPHO1 block 52.4.
For CCCC1=NN2C(=N)/C(=C\c3ccc(SCc4ccco4)o3)C(=O)N=C2S1 the results were TMEM16A inh inactive, CHT allo act inactive, HDAC3 inh 0.8, TMEM16A act inactive, CHT inh -5.82*, PHOSPHO1 block 89.2*, CHT inh conf 69.4%* and HEK293 CHT ctr inactive.
